About 770 (37%) of roughly 2,100 compounds were called active.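 How the source made its calls: active means by-eye trace score of 1 for enhancers or -1 for inhibitors, so actives lie on both sides (some results past the limit were not filed as active); inactive means score 0, or 3 fluorescent, or 4 baseline rise.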 The list shows a part of the results.
Target: G protein-activated inward rectifier potassium channel 2 (Homo sapiens) + G protein-activated inward rectifier potassium channel 1 (Homo sapiens) (UniProt P48051+P48549)
Sequence (P48051 whole entry, looked up): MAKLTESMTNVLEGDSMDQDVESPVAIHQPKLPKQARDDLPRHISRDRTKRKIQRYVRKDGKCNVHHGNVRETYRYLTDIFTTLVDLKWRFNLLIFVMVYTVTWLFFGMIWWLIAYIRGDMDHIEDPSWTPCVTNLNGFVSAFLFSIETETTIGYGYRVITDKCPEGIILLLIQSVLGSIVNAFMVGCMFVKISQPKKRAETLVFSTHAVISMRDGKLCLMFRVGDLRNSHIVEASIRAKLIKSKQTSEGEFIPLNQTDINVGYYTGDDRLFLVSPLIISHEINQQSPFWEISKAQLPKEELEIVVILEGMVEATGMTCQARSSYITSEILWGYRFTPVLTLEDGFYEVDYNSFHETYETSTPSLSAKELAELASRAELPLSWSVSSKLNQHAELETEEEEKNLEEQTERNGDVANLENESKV
Sequence (P48549 whole entry, looked up): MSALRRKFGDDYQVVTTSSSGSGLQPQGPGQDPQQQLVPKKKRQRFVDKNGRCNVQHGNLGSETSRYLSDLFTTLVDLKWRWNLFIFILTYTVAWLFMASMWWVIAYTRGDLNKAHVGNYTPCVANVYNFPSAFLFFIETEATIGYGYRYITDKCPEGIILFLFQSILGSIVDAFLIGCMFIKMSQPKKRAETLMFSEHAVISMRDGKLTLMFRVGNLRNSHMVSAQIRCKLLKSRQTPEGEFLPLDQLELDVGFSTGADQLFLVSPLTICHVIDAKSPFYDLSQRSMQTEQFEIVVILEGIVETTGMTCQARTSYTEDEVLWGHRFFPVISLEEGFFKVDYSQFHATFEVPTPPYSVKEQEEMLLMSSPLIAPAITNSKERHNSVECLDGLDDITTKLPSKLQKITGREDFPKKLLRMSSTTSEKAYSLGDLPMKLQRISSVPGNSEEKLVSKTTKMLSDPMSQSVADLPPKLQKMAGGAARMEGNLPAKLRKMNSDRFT
Experiment: GIRK1/2 thallium flux modulators, retest, confirmation, cell-based, HEK293 rmGlu8/hGIRK1/2, FluoZin-2 (AID 623911)
Conditions: HEK293 rmGlu8/hGIRK1/2, thallium flux FluoZin-2; actives lie on both sides; glutamate co-added at its EC20 level

Row | Structure (SMILES) | manual score
1 | CCOC(=O)c1nn(-c2ccc(F)cc2)c(C)c1C(C)=O | 0 (inactive)
2 | S=C(N/N=C/c1ccccc1Cl)Nc1ccccc1 | 0.5 (inactive)
3 | O=C(NCCSCc1ccco1)Nc1cccc(Cl)c1 | 1 (active)
4 | Cc1ccc(C(=O)NC(=S)Nc2ccccc2C(F)(F)F)cc1 | 1 (active)
5 | COc1ccc(C(=O)CC(=O)C(=O)NCCc2cccc(C)c2)cc1 | 0.5 (inactive)
6 | CC(C)CN(C(=O)COC(=O)Cc1n[nH]c(=O)c2ccccc12)C1CCS(=O)(=O)C1 (stereo not drawn) | 0 (inactive)
7 | O=C(CC(=O)Nc1ccccn1)Nc1ccccn1 | 0 (inactive)
8 | Cn1ncc2cc(NC(=S)NC(=O)c3ccccc3)ccc21 | 0 (inactive)
9 | S=c1nc(C2CC2)[nH]c2ccccc12 | 1 (active)
10 | CCOc1ccccc1N1CCN(C(=O)c2cc3c(s2)CCC3)CC1 | -0.5 (inactive)
11 | CCCOc1nc2c(c(=O)n(C)c(=O)n2C)n1Cc1cccc2ccccc12 | -0.5 (inactive)
12 | CCC/C(=N/NC(=O)c1cccc(Cl)c1)c1ccccc1 | 0 (inactive)
13 | O=C(O)CC/C(=C\c1cc([N+](=O)[O-])ccc1Cl)c1nc2ccccc2s1 | -0.5 (inactive)
14 | COC(=O)c1ccc(NC(=S)NC(=O)c2c(Cl)cnn2C)cc1 | 1 (active)
15 | CCOC(=O)c1c(NC(=O)CSc2nnc(-c3ccncc3)n2Cc2ccco2)sc(C(C)=O)c1C | -1 (active)
16 | Cc1ccc(NC(=O)Cc2c(Cl)cccc2Cl)cc1S(=O)(=O)N(C)C | 1 (active)
17 | CC(C)(C)C(=O)Nc1nc2c(s1)COc1ccccc1-2 | -0.5 (inactive)
18 | Cc1ccc(NC(=O)CSc2nnc(CCNC(=O)OC(C)(C)C)o2)c(C)c1 | 0 (inactive)
19 | CN1C2C=C3C(C#N)=C(N)C(C#N)(C#N)[C@@H](c4ccsc4)[C@@H]3C1CC2 (stereo partly drawn) | -0.5 (inactive)
20 | COc1cc(NC(=O)Cc2cccs2)cc(OC)c1 | 1 (active)
21 | Cc1ccc(C)n1-c1ccc(C(=O)NN)cc1 | 0 (inactive)
22 | COc1ccc(/C(C)=N/NC(=S)NCc2ccco2)cc1 | 0 (inactive)
23 | Cc1c(C(=O)NCc2cccnc2)oc2ccc(S(=O)(=O)N3CCC4(CC3)OCCO4)cc12 | 0 (inactive)
24 | CCCCCCN1C2=NCCN2c2ccccc21 | -1 (active)
25 | CSc1cccc(NC(=O)CN(c2ccccc2)S(=O)(=O)N(C)C)c1 | 1 (active)

Row | Structure (SMILES) | manual score
26 | Cc1cccc(NC(=S)NC(=O)c2ccco2)n1 | 1 (active)
27 | CCOC(=O)C1=C(C)Nc2nnnn2C1c1ccccc1Cl (stereo not drawn) | -1 (active)
28 | CC(C)(C)C(=O)NC(=S)NNC(=O)c1sc2ccccc2c1Cl | 1 (active)
29 | Cn1c(SCC(=O)c2cc3ccccc3o2)nnc1-c1ccccc1 | 0 (inactive)
30 | COc1ccc(C(=O)Nc2ccc(Oc3ncnc4sc(-c5ccccc5)cc34)cc2)cc1OC | 0 (inactive)
31 | COc1ccccc1OCC(=O)Nc1sc2c(c1C(=O)NCC1CCCO1)CCC2 (stereo not drawn) | 0 (inactive)
32 | Cc1ccc(NC(=O)COC(=O)CCC(=O)c2ccc(Cl)cc2)cc1S(=O)(=O)N(C)C | 1 (active)
33 | Cc1ccc(NC(=O)COn2nnc3ccc(S(=O)(=O)N(C)C)cc32)cc1F | 0 (inactive)
34 | O=C(NCCCN1CCN(c2cccc(Cl)c2)CC1)c1cccc(N2CCCC2=O)c1 | 0 (inactive)
35 | CCc1ccc(C2=NN(c3ccc(S(N)(=O)=O)cc3)C(c3ccc(F)cc3)C2)cc1 (stereo not drawn) | 0 (inactive)
36 | O=C(c1cccc(F)c1)N1CCN(C(=O)c2cc(-c3ccc(Cl)cc3Cl)on2)CC1 | 0 (inactive)
37 | Oc1[nH]c2c(Cl)cc(Cl)cc2c1N=NC(=S)NCC1CCCO1 (stereo not drawn) | 1 (active)
38 | O=C1C2C3C=CC(C3)C2C(=O)N1/N=C/c1cn(Cc2ccccc2)c2ccccc12 (stereo not drawn) | 0 (inactive)
39 | C=CCOn1c(=O)c(-c2cccs2)[n+]([O-])c2ccccc21 | 3 (inactive)
40 | Cc1cc2cc3c(cc2nc1SCC(=O)N1CCN(C(=O)c2ccco2)CC1)OCO3 | 0 (inactive)
41 | O=C(Nc1nc(-c2ccccn2)cs1)c1ccc(Br)s1 | 0 (inactive)
42 | CCC(c1nnnn1Cc1ccc(OC)cc1)N(CCCO)Cc1cc2cc3c(cc2[nH]c1=O)OCO3 (stereo not drawn) | 0 (inactive)
43 | COc1ccc(NC(=S)Nc2ccc(OCc3ccccc3)cc2)cc1OC | 0 (inactive)
44 | CC(Sc1nnnn1C)C(=O)Nc1ccc(Oc2ccccc2)cc1 (stereo not drawn) | 1 (active)
45 | Cc1cc(NC(=O)c2ccco2)ccc1NC(=O)Cc1cccs1 | 0 (inactive)
46 | CCC1(C)OCC(Cn2c3ccccc3c3ccccc32)O1 (stereo not drawn) | 0 (inactive)
47 | Cc1nn(-c2ccccc2)c(OC(=O)c2cccs2)c1S(=O)(=O)c1ccccc1 | 0 (inactive)
48 | N#CC1=C(N)SC(N)=C(C#N)C1c1c(Cl)cccc1Cl | -1 (active)
49 | CCOc1ccccc1-c1c2cc(O)c(=O)cc-2oc2cc(O)c(O)cc12 | 0 (inactive)
50 | CC(Cc1cccs1)NC(=O)Nc1ccc(Cl)cc1 (stereo not drawn) | 0.5 (inactive)

Row | Structure (SMILES) | manual score
51 | Cc1cc(C)c2c(c1)/C(=N/NC(=S)Nc1ccc(F)cc1)CCC2 | 0 (inactive)
52 | CN(c1ccc(OCC(=O)OCC(=O)Nc2ccccc2F)cc1)S(=O)(=O)c1cccs1 | 0 (inactive)
53 | Cc1onc(-c2c(F)cccc2Cl)c1C(=O)OCn1nnc2ccccc2c1=O | -1 (active)
54 | CC(C)(C)c1ccc(C(=O)NC(=S)Nn2cnnc2)cc1 | 0 (inactive)
55 | C=CCNC(=O)C1CC(=O)N(c2ccc(OCC(=O)Nc3ccccc3)cc2)C1 (stereo not drawn) | 0 (inactive)
56 | CC(C)Cn1c2c(c(O)c(C(=O)Nc3ncccc3O)c1=O)CCCC2 | 0 (inactive)
57 | O=C(NC(=S)Nc1ccccc1N1CCOCC1)c1cccs1 | 0 (inactive)
58 | COc1cccc(C(=O)Nc2nc(-c3ccccc3)c(-c3ccccc3)o2)c1 | 1 (active)
59 | CC(=O)c1c(C(C)=O)c(C)n(-c2nc(-c3cccs3)c(C)s2)c1C | -1 (active)
60 | O=C(NC(=S)Nc1nc2c(s1)CCCC2)c1ccc(C(=O)c2ccccc2)cc1 | 0 (inactive)
61 | O=C(CNC(=S)NC(=O)c1ccco1)c1ccccc1 | 1 (active)
62 | COC(=O)c1ccccc1NC(=S)NC(=O)COc1ccccc1 | 1 (active)
63 | CCC(NC(=O)c1ccccc1O)c1ccccc1 (stereo not drawn) | 0 (inactive)
64 | CCc1cccc(CC)c1-n1c(SCC(=O)N2CCc3ccccc3C2)nnc1-c1cccnc1 | -1 (active)
65 | CN=c1scc(-c2cccs2)n1/N=C/c1ccc(O)c(O)c1O | 0 (inactive)
66 | C=CCn1c(=S)[nH]c2nc3c(cc2c1=O)CCCC3 | 1 (active)
67 | O=c1c2cc(F)ccc2[nH]c(=S)n1CCCN1CCOCC1 | 0 (inactive)
68 | O=C(Nc1nnc(-c2ccc(Cl)cc2)o1)c1nc2ccccc2s1 | 1 (active)
69 | COCCN=c1scc(-c2cccs2)n1/N=C/c1ccc(O)c(O)c1O | 0 (inactive)
70 | Cc1ccc(C)c(NC(=S)NNC(=O)c2csc3c2CCCC3)c1 | 1 (active)
71 | Cc1cc(C(=O)CSc2nnc(-c3ccncc3)n2-c2ccccc2)c(C)n1C | 0 (inactive)
72 | O=C1N=C(c2ccccc2)S/C1=C\c1cccs1 | 0 (inactive)
73 | CN1C=CC2=C(C#N)C(N)C(C#N)(C#N)[C@H](c3ccccc3)[C@H]2C1 (stereo partly drawn) | 1.5 (inactive)
74 | CCCCC(=O)Nc1ncc2c(n1)CC(C)(C)CC2=O | 0 (inactive)
75 | O=C(NC(=S)Nc1ccccn1)c1cc(-c2ccccc2)nc2ccccc12 | 0.5 (inactive)

Row | Structure (SMILES) | manual score
76 | O=C(Nc1nnc(-c2ccccc2Cl)o1)c1nc2ccccc2s1 | 1 (active)
77 | COc1cccc(C(=O)NCc2cn3ccsc3n2)c1 | 0 (inactive)
78 | CN1CC=C2C(C#N)=C(N)C(C#N)(C#N)[C@H](c3cccc(Cl)c3)C2C1 (stereo partly drawn) | 3 (inactive)
79 | O=C(NC(=S)N(CCc1ccccc1)CCc1ccccc1)c1ccco1 | 1 (active)
80 | CCOC(=O)CSc1nc2c(sc(=S)n2-c2ccccc2OC)c(=O)n1Cc1ccco1 | -1 (active)
81 | COc1ccccc1NC(=O)COc1ccc(Br)cc1CO | 0 (inactive)
82 | COC(=O)[C@H](CC(C)C)NC(=O)Nc1ccc2c(c1)OCCO2 | 0 (inactive)
83 | NC(=O)c1ccc(Cc2ncc(C(F)(F)F)cc2Cl)s1 | 0 (inactive)
84 | COc1c2occc2c(OC)c2c(=O)cc(C(F)(F)F)oc12 | 0 (inactive)
85 | CCn1c(=S)[nH]c2nc3c(cc2c1=O)CCCC3 | 1 (active)
86 | Cc1ccc(OCC(=O)NNC(=O)C(C)Sc2ncnc3sc(C)c(C)c23)cc1 (stereo not drawn) | 1 (active)
87 | CCOc1ccc(-c2cc(C)n3nc(C(N)=O)cc3n2)cc1 | 0 (inactive)
88 | COc1ccc(CNC(=O)CSCc2ccccc2Cl)cc1 | 0 (inactive)
89 | CC1(C)Cc2cccc(OCC(=O)Nc3ccccc3N3CCOCC3)c2O1 | -0.5 (inactive)
90 | CS(=O)(=O)c1ccc2nc(NC(=O)Nc3ccc(Cl)c(Cl)c3)sc2c1 | 0 (inactive)
91 | Cc1ccc(/C=N/n2c(COc3ccccc3)n[nH]c2=S)s1 | 0 (inactive)
92 | CC(C)CNC(=S)NC(=O)c1ccc([N+](=O)[O-])cc1 | 1 (active)
93 | Cc1ccc(C2CC2C(=O)NNC(=S)Nc2ccc(Cl)cc2)cc1 (stereo not drawn) | 0 (inactive)
94 | Cc1cc(NC(=O)CSc2nc3ccsc3c(=O)n2NC(=O)c2ccccc2)no1 | 0 (inactive)
95 | Cc1ccc2nc(NCc3ccccc3)[nH]c2c1 | -1 (active)
96 | COc1ccccc1N1CCN(C(=O)CCn2c(=O)[nH]c3ccsc3c2=O)CC1 | 0 (inactive)
97 | O=C(O)C1C2C=CC3(CN(C4CCCC4)C(=O)C13)O2 (stereo not drawn) | 0 (inactive)
98 | O=C(CCS(=O)NCc1ccccc1)NCc1ccccc1 (stereo not drawn) | 0 (inactive)

Source: PubChem BioAssay AID623911 (Vanderbilt High Throughput Screening Facility, 2012)
